From PubChem BioAssay AID1159580 (chemical genetic matrix, 2015)
The whole screen tested about 5,500 compounds, of which about 2,000 (36%) were called active. About 18% were inconclusive and are not listed. No stated cut-off is given here; in the data, active means normalized growth mostly below about 0.91 (no sharp cut-off); inconclusive means no clear call, values can overlap the other calls; inactive means mostly above about 0.92. Some of the results follow.

Assay: chemical genetic growth profiling, strain panel (AID 1159580);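 further: tested at 20 µM; growth read once vehicle control cultures reached saturation at 30 °C; 1 = growth at the plate median or of vehicle wells; lower values mean less growth of the strain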
Details: S. cerevisiae deletion strains, growth OD

Measured: normalized growth

CC(C)=CCCC(C)[C@@H]1CC[C@]2(C)C3=C(CC[C@@]12C)C1(C)CC[C@H](O)C(C)(C)C1CC3 (some centres undefined)
active: locus YKL009W, strain mrt4, active compounds read low 0.775 | locus YKR026C, strain gcn3, active compounds read low 1.09 [resistant] | locus YKR091W, strain srl3, active compounds read low 1.1 [resistant] | locus YLL026W, active compounds read low 1.07 [resistant] | locus YLR262C, strain YPT6 (second series), active compounds read low 0.822 | locus YMR307W, strain GAS1, active compounds read low 1.42 [resistant] | locus YNL233W, strain BNI4, active compounds read low 1.13 [resistant] | locus YOL147C, strain pex11, active compounds read low 1.1 [resistant] | locus YOR080W, strain dia2, active compounds read low 1.09 [resistant] | locus YOR184W, strain ser1, active compounds read low 0.85 | locus YOR265W, strain rbl2, active compounds read low 1.07 [resistant] | locus YPL106C, strain sse1, active compounds read low 1.26 [resistant]
inactive: locus YJL187C, strain SWE1 (second series), active compounds read low 0.995 | locus YJL187C, strain SWE1, active compounds read low 1.06 | locus YJR066W, strain TOR1, active compounds read low 0.866 | locus YKL068W, active compounds read low 1.04 | locus YKL085W, strain MDH1 (second series), active compounds read low 1.03 | locus YKL085W, strain MDH1, active compounds read low 1.03 | locus YKL160W, strain elf1, active compounds read low 1.03 | locus YKR001C, strain vps1, active compounds read low 0.979 | locus YLL001W, strain dnm1, active compounds read low 1.07 | locus YLL041C, strain sdh2, active compounds read low 1.06 | locus YLR027C, strain aat2, active compounds read low 1.07 | locus YLR039C, strain RIC1, active compounds read low 1.24 | locus YLR058C, strain SHM2, active compounds read low 0.996 | locus YLR102C, strain apc9, active compounds read low 1.05 | locus YLR113W, strain HOG1, active compounds read low 0.866 | locus YLR221C, strain rsa3, active compounds read low 1.06 | locus YLR258W, strain gsy2, active compounds read low 1.07 | locus YLR268W, strain sec22, active compounds read low 0.973 | locus YLR320W, strain mms22, active compounds read low 1.05 | locus YLR330W, strain CHS5, active compounds read low 1.06 | locus YLR342W, strain FKS1, active compounds read low 1.05 | locus YLR357W, strain rsc2, active compounds read low 1.13 | locus YLR370C, strain arc18, active compounds read low 1.07 | locus YLR371W, strain rom2, active compounds read low 1.06 | locus YLR384C, strain iki3, active compounds read low 1.07 | locus YLR418C, strain cdc73, active compounds read low 1.15 | locus YML016C, strain PPZ1, active compounds read low 1.06 | locus YML032C, strain rad52, active compounds read low 0.946 | locus YML120C, strain ndi1, active compounds read low 1.03 | locus YML124C, strain tub3, active compounds read low 1.06 | locus YMR058W, strain fet3, active compounds read low 1 | locus YMR078C, strain ctf18, active compounds read low 1.08 | locus YMR125W, strain sto1, active compounds read low 1.07 | locus YMR129W, active compounds read low 1.06 | locus YMR205C, strain PFK2, active compounds read low 1.04 | locus YMR223W, strain ubp8, active compounds read low 0.971 | locus YMR231W, strain pep5, active compounds read low 1.04 | locus YNL067W, strain RPL9B, active compounds read low 1.02 | locus YNL071W, strain lat1, active compounds read low 1.04 | locus YNL128W, strain TEP1, active compounds read low 0.996 | locus YNL183C, strain NPR1, active compounds read low 0.846 | locus YNL209W, strain ssb2, active compounds read low 1.06 | locus YNL248C, strain rpa49, active compounds read low 1.01 | locus YNL250W, strain rad50, active compounds read low 0.996 | locus YNL271C, strain bni1, active compounds read low 1.01 | locus YNL298W, strain CLA4, active compounds read low 0.917 | locus YNL307C, strain MCK1, active compounds read low 1.03 | locus YNL322C, strain KRE1 (second series), active compounds read low 1.08 | locus YNR049C, strain mso1, active compounds read low 1.08 | locus YNR052C, strain pop2, active compounds read low 0.968 | locus YOL012C, strain htz1 1.41 | locus YOR001W, strain rrp6, active compounds read low 1.02 | locus YOR061W, strain CKA2, active compounds read low 0.994 | locus YOR069W, strain VPS5, active compounds read low 1.05 | locus YOR070C, strain gyp1, active compounds read low 1.05 | locus YOR083W, strain WHI5, active compounds read low 0.994 | locus YOR106W, strain vam3, active compounds read low 0.939 | locus YOR136W, strain idh2, active compounds read low 1.02 | locus YOR144C, strain elg1, active compounds read low 1.02 | locus YOR231W, strain MKK1, active compounds read low 0.874 | locus YOR270C, strain vph1, active compounds read low 0.839 | locus YOR290C, strain snf2, active compounds read low 0.992 | locus YOR316C, strain cot1, active compounds read low 1.06 | locus YPL051W, strain arl3, active compounds read low 1.02 | locus YPL078C, strain atp4, active compounds read low 1.02 | locus YPL240C, strain hsp82, active compounds read low 1.05 | locus YPL256C, strain CLN2, active compounds read low 0.994 | locus YPR119W, strain clb2, active compounds read low 1.07 | locus YPR141C, strain kar3, active compounds read low 1.05 | locus YPR163C, strain tif3, active compounds read low 0.975 | locus YPR167C, strain met16, active compounds read low 1.03 | strain wtn01, active compounds read low 0.949
